Measured values taken from PubChem BioAssay AID504466 (National Center for Advancing Translational Sciences (NCATS), 2011).
The whole screen tested about 330,000 compounds, of which about 4,200 (1.3%) were called active. A call without a number means that no potency is given here. About 6% were inconclusive and are not listed. The sample holds actives, similar compounds and a random draw of the others, so the mix is not that of the screen. Calls follow the shape of the dose curve; as a rule, active = well fitted activation curve with a large enough effect; inconclusive = small, poorly fitted or top-dose-only effect; inactive = no such curve, though single readings can be large or run the other way.

Assay: qHTS screen for small molecules that induce genotoxicity in human embryonic kidney (HEK293T) cells expressing luciferase-tagged ELG1; also: nearly all actives have a fitted effect of over 60% in size
Details: HEK293T ELG1-luciferase reporter, luminescence, 16 h; series mostly up to 46 µM
How it was run: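 Cells (2,000/well) expressing the ELG1-luciferase fusion are dosed by pin tool and kept 16 hr at 37 °C, 5% CO2. Signal comes from ONE-Glo luciferase reagent after 30 min at room temperature.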
Potency is read from the fitted curve at half-maximal effect.

SMILES | Potency
O=C(CCCOc1ccccc1)NNC(=O)c1ccc(Cl)cc1 | inactive
CCn1c(SCC(=O)Nc2ccc3c(c2)OCCO3)nnc1C(C)C | inactive
COc1ccc(-c2csc(NC(=O)COC(=O)Cc3ccc(Cl)cc3Cl)n2)cc1 | 23.1 µM (active)
O=C(N[C@@H]1C/C=C\C[C@@H](CC(=O)N(CCO)Cc2ccccc2)C(=O)N[C@H](Cc2ccccc2)COC1=O)OCC1c2ccccc2-c2ccccc21 | inactive
COc1ccccc1NC(=O)C1=C(C)NC(=O)NC1c1ccc(C)s1 (configuration not stated) | inactive
CCN(C[C@H]1N[C@@](CC)(C(=O)OC)[C@H]2C(=O)N(C)C(=O)[C@@H]12)C(=O)Nc1ccc(F)cc1 | inactive
Cc1ccc(C(=O)Nc2ccccc2-c2ccccc2)cc1S(=O)(=O)Nc1ccccc1 | inactive
O=C(CN1C(=O)NC2(CCCCCCC2)C1=O)NCc1ccc(F)cc1 | inactive
O=C(CSc1nnc2ccccn12)c1ccccc1 | 11.6 µM (active)
O=C(COc1cccnc1[N+](=O)[O-])Nc1ccc(Cl)cc1F | inactive
Nc1ccc(C(=O)NCc2ccccc2)cc1 | inactive
CCCn1nnc2sc3c(c2c1=O)CCC(C)C3 (configuration not stated) | 11.6 µM (active)
Cc1ccc(C)c(C(C)NC(=O)C2CCCO2)c1 (configuration not stated) | inactive
Cc1cc(Cl)c(S(=O)(=O)Nc2ccc3c(c2)OCCO3)cc1OCC(N)=O | 23.1 µM (active)
CCOC(=O)c1cc2cc(C)ccc2[nH]1 | 20.6 µM (active)
O=C(OCC(=O)N1CCN(c2ccccc2)CC1)c1ccc([N+](=O)[O-])s1 | inactive
O=C(Nc1ccccc1)c1ccc2c(c1)OCO2 | 9.2 µM (active)
O=C(Nc1ccccc1)c1ccc(NC(=O)c2cccs2)cc1 | inactive
C=CCNC(=O)c1cc(-c2ccccc2O)on1 | 18.4 µM (active)
COc1ccc(C(=O)Nc2ccccc2C(=O)NCc2ccco2)cc1 | inactive
C[C@]12c3[nH]c4ccc(Cl)cc4c3CCN1C(=O)[C@@H](CC(=O)NCCCn1ccnc1)C[C@@H]2C(=O)N1CCOCC1 | inactive

SMILES | Potency
O=C(Cn1cc(C(F)(F)F)ccc1=O)Nc1ccc2c(c1)OCCO2 | inactive
Cc1nnc(NC(=O)c2ccc3nccnc3c2)s1 | inactive
Cc1nc2ccc(S(=O)(=O)N(C)CC(=O)NC(C)c3ccccc3)cc2s1 (configuration not stated) | inactive
CCN(C(=O)COC(=O)CCC(=O)c1cccs1)C1CCCCC1 | inactive
O=C(Cn1cnc2ccccc2c1=O)NNC(=O)c1ccccc1F | inactive
CN1C(=O)c2cccc3c(N)ccc(c23)C1=O | inactive
Cc1ccc(/C=N/NC(=O)c2cc3ccccc3cc2O)o1 | inactive
C=CCC[C@H](Cc1ccc(F)cc1)C(=O)OC[C@@H](NC(=O)[C@@H](CC=C)CC(=O)N[C@H](CO)Cc1ccccc1)C(C)(C)C | inactive
COc1cccc(CC(=O)OCC(=O)NCc2ccc3c(c2)OCO3)c1 | inactive
O=S(=O)(Nc1ncnc2sccc12)c1cccc(F)c1 | inactive
COc1ccc2sc(-c3ccc(S(C)(=O)=O)cc3)c(C#Cc3cncn3C)c2c1 | inactive
COc1ccc(S(=O)(=O)N(C)C[C@@H]2Oc3ccc(NC(=O)Nc4c(C)noc4C)cc3C(=O)N([C@H](C)CO)C[C@@H]2C)cc1 | inactive
O=C1COc2ccc(C(=O)COC(=O)CCOc3ccccc3)cc2N1 | inactive
CC(C)Cc1cc(C(=O)Nc2cc(Br)ccc2O)no1 | 8.2 µM (active)
O=C(NCCC(=O)N1O[C@@H]2C=C[C@H]1C2)OCC1c2ccccc2-c2ccccc21 | inactive
Cc1ccc(C)c(NC(=O)COC(=O)c2nn(C)c(=O)c3ccccc23)c1 | inactive
CC(OC(=O)/C=C/c1ccccc1)C(=O)Nc1ccc(C(N)=O)cc1 (configuration not stated) | inactive
CC(C)(C)OC(=O)N/N=C/c1ccc(C(=O)O)cc1 | inactive
CC(=O)N(O)CCCCCNC(=O)CCC(=O)N(O)CCCCCNC(=O)CCC(=O)N(O)CCCCCNC(=O)CCC(=O)O | inactive
O=C(CCc1ccc(S(=O)(=O)N2CCOCC2)cc1)OCC(=O)c1ccc(Br)cc1 | inactive
CCS(=O)(=O)n1nc(-c2ccccc2)nc1SCc1ccccc1 | 10.3 µM (active)

SMILES | Potency
COc1ccc(-n2cnc3cc(C(=O)NC4CCCC4)ccc32)cc1 | inactive
CC(C)Sc1ncnc2c1cnn2-c1ccccc1 | 8.2 µM (active)
Cc1cc(OCc2cc(C(=O)NCc3cc(C(C)C)no3)no2)cc(C)c1Cl | 3.66 µM (active)
O=C(OCCN1C(=O)c2ccccc2C1=O)Oc1ccccc1 | inactive
O=C(Nc1cc(S(=O)(=O)N2CCOCC2)ccc1N1CCOCC1)c1c(F)cccc1Cl | inactive
COc1cc(NC(=O)CN(C)S(=O)(=O)c2ccc3nc(C)sc3c2)cc(OC)c1 | inactive
COc1ccc2nc3n(c(=O)c2c1)-c1ccc(Cl)cc1C(=O)NC3Cc1ccccc1 (configuration not stated) | inactive
COc1ccc(S(=O)(=O)N2CCN(c3cnccn3)CC2)cc1 | inactive
CC(C)Cn1c(SCC(=O)Nc2ccc(Cl)cc2F)nc(O)cc1=O | inactive
COc1ccc2oc(-c3cccc(NC(=O)CSc4ccc(Cl)cc4)c3)nc2c1 | inactive
Cc1noc(C)c1S(=O)(=O)N(C)C[C@H]1Oc2ccc(NC(=O)C3CCCCC3)cc2C(=O)N([C@H](C)CO)C[C@@H]1C | inactive
O=C(NCc1cccnc1)c1cccc(-c2cc3ccccc3oc2=O)c1 | inactive
Cc1cc(CO)nn1-c1ccc([N+](=O)[O-])cc1 | inactive
Cc1cccc(-n2ncc(Cl)c(Cl)c2=O)c1 | inactive
O=C(CNC(=O)c1n[nH]c2ccccc12)Nc1cc(Cl)ccc1Cl | inactive
Cn1cncc1C#Cc1c(-c2ccsc2)sc2ccccc12 | inactive
CC1(C)Cc2ccccc2/C(=C/C(=O)c2ccccc2)N1 | inactive
Cc1ccc(Cc2nc(-c3cccc(C)c3)no2)cc1 | 16.4 µM (active)
Cc1ccc(C(=O)Nc2ccc3c(c2)OCCO3)cc1S(=O)(=O)N1CCOCC1 | inactive
NS(=O)(=O)c1ccc(CNC(=S)NC(=O)c2ccco2)cc1 | inactive
